From PubChem BioAssay AID1850 (Southern Research Specialized Biocontainment Screening …, 2009)
Where “and” joins values, the source holds several entries; their conditions need not be identical. Equal entries are not always repeated. Out of some 310,000 compounds screened, about 1,000 (0.32%) were called active. The list is a sample of the results. Potency and affinity values are given separately. A number with no mark means an inactive call. No rule for the calls is given here.

Test: PhoP regulon inhibitors, Salmonella typhi PhoP promoter GFP reporter, confirmatory (AID 1850);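 also: 0% = induced wells with vehicle and 100% = uninduced wells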
Conditions: fluorescence, 4 h, at 50 µM, hits give high values

SMILES | inhibition
O=C(Nc1cccnc1)C1CC(c2ccccc2O)=NO1 (centres undefined) | -2.59%
CCNc1nc(NCC)nc(OCCOC(=O)c2ccccc2)n1 | -3.56%
COc1cc(CNCCN2CCOCC2)ccc1OCc1ccccc1Cl | 8.72%
COc1cccc(C2c3[nH]c4ccccc4c3C[C@H]3C(=O)N(c4ccccc4C(=O)N4CCC(C(=O)O)CC4)C(=O)N23)c1 (some centres undefined) | -4.46%
O=C(c1cccc(F)c1)N1CCN(C(=O)c2cc3nc(-c4ccco4)cc(C(F)(F)F)n3n2)CC1 | -3.4%
COc1cc(NC(=O)Cc2ccc(F)cc2)cc(OC)c1OC | -5.66%
CCOC(=O)Cc1csc(NC(NC(=O)CC)(C(F)(F)F)C(F)(F)F)n1 | 0.93%
CC1CCCCC1NC(=O)COC(=O)COc1ccccc1Cl (centres undefined) | -4.09%
O=C(CCS(=O)(=O)c1cccc2nonc12)N1CCCc2ccccc21 | 4.05%
CCOc1ccc(C(=O)Nc2nc(C)c(C(=O)OC)s2)cc1 | -11%
CCOc1ccc(S(=O)(=O)N2CN3CCN(C3)C2)cc1 | -2.97%
Cc1ccc(S(=O)(=O)N2CN3CCN(C3)C2)cc1 | 13.8%
Cc1ccc(N2C(=O)c3ccccc3C2=O)cc1 | -2.86%
CC(=O)N(c1ccc(Cl)cc1)c1nc(C)cc(C)c1C#N | 6.97%
CCc1ccc(NC(=O)Nc2cnccn2)cc1 | -5.86%
S=C(NCc1ccc(Cl)cc1)Nc1ccccc1 | -8.41%
S=C(NCc1ccncc1)Nc1ccc(Cl)cc1 | -0.61%
O=C(Nc1ccncc1)Nc1ccncc1 | 0.03%
O=C(Nc1ccncc1)Nc1ccc(F)c(Cl)c1 | 14.2%
CCc1ccc(NC(=O)Nc2ccon2)cc1 | -5.91%
O=C1CCS/C(=N\N=C\c2ccc(Cl)cc2Cl)N1 | 6.05%
CCc1ccc(-c2cc3c(=O)n(CC(=O)NCCCN4CCN(C)CC4)ncn3n2)cc1 | 5.21%
CC1CCCCC1NC(=O)CSc1ccc([N+](=O)[O-])cc1 (centres undefined) | 6.99%
Cc1cc(-c2nnc3n2N=C(c2ccc(F)cc2)CS3)n[nH]1 | -5.9%

SMILES | inhibition
COc1ccccc1-n1c(C)cc(C=O)c1C | -1.75%
CCCc1nc(Cl)c(C#N)c2c1CCCC2 | -3.33%
CCOC(=O)Cc1cn2c(=O)cc(CSCC(=O)Nc3ccc(C)c(C)c3)nc2s1 | -2.4%
COc1cc2[nH]c3c(c2cc1OC)CCN1CCCC[C@@H]31 | 5.9%
O=S(=O)(c1ccc(F)cc1)c1nc(-c2ccco2)oc1Nc1ccc(F)cc1 | -12.3%
C=CCn1c(SCC(=O)NC2CCS(=O)(=O)C2)nnc1-c1ccc(Cl)cc1 (centres undefined) | -6.21%
O=C(CSc1nnc(C2COc3ccccc3O2)o1)Nc1ccc(F)cc1Cl (centres undefined) | -3.78%
O=C(Nc1nnc(C2=COCCO2)o1)c1ccc(F)cc1 | 1.96%
CCOC(=O)C1=C(COC(=O)C2(C)CC2(Cl)Cl)NC(=O)NC1c1ccc(OC)cc1 (centres undefined) | 6.71%
COc1ccccc1CNCC(=O)Nc1cc(S(=O)(=O)N2CCCCCC2)ccc1Cl | -6.34%
CCN(c1ccc(C(O)(C(=O)OC)C(F)(F)F)cc1)S(=O)(=O)c1ccccc1 (centres undefined) | -2.75%
COc1ccc(Cl)cc1C(=O)NCCN(C)C | -0.53%
CN(C)CCNC(=O)COc1ccc(Cl)cc1Cl | 1.91%
CCCSc1nc(N)cc(=O)[nH]1 | 5.93%
Oc1ccc2c(c1)c1c3n2CCNC3CCC1 (centres undefined) | -4.83%
c1ccc(-c2ccc3c(c2)c2c4n3CCN=C4CCC2)cc1 | 6.31%
Cc1ccc2c(c1)c1c3n2CCN(C(=O)CN2CCN(C)CC2)C3CCC1 (centres undefined) | 4.43%
Cc1ccc2c(c1)c1c3n2CCN=C3CCC1 | 0.52%
Cc1ccc2c(c1)c1c3n2CCCNC3CCC1 (centres undefined) | 5.15%
Cc1ccc2c(c1)c1c3n2CCN(C(=O)CCl)C3CCC1 (centres undefined) | 7.2%
CCOP(=O)(c1ccccc1)C1(O)CCCCC1 (centres undefined) | 14.1%
Cc1ccc(S(=O)(=O)N2C(=O)CCC2C(=O)O/N=C(\N)c2ccccc2)cc1 (centres undefined) | -13.3%
O=C(CN(C(=O)c1csnn1)c1ccccc1Cl)NC1CCCC1 | 13.4%
O=C(O)c1cccc([N+](=O)[O-])c1C(=O)Nc1nc2ccccc2s1 | 4.78%

SMILES | inhibition
CCn1c(CN2c3ccccc3Sc3ccccc32)n[nH]c1=S | 4.44%
O=C(c1cccc(Cl)c1)N1CCCc2ccccc21 | 4.51%
Cc1ccc(S(=O)(=O)N2CCN(c3cnn(C)c(=O)c3Cl)CC2)cc1 | -6.96%
CCCCn1c(N)c(N(CCC(C)C)C(=O)CCN2C(=O)C3CC=CCC3C2=O)c(=O)[nH]c1=O (centres undefined) | 0.9%
CCOC(=O)c1c(NC(=O)Cn2nc(C(=O)O)c3ccccc3c2=O)sc2c1CCC(C)C2 (centres undefined) | 17.9%
COc1cccc(C2(O)CC(C(F)(F)F)=NN2C(=O)c2ccccn2)c1 (centres undefined) | 7.91%
C[n+]1c2n(c3ccccc31)N=C(c1ccccc1)CS2 | 0.32% and 11.8%
C[n+]1c2n(c3ccccc31)N=C(c1ccc(Cl)cc1)CS2 | 12.3%
O=C(CSC1=NS(=O)(=O)c2ccccc2N1)NCc1ccc(F)cc1 | -4.98%
O=C(Cc1ccccc1)N/N=C/c1ccc([N+](=O)[O-])s1 | -7.77%
O=C(CNC(=O)c1ccccc1)N/N=C/c1cccs1 | -1.08%
O=C(CNC(=O)c1cccc(F)c1)N/N=C/c1cccc([N+](=O)[O-])c1 | -5.75%
O=C(Cc1cccs1)N/N=C/c1ccccc1 | 10.9%
O=C(CNC(=O)c1ccccc1Cl)N/N=C/c1ccc([N+](=O)[O-])s1 | -11.8%
O=C(Cc1ccccc1)NCC(=O)N/N=C/c1ccc([N+](=O)[O-])s1 | 11.8%
Cn1cccc1Cc1nnc(SCC(=O)Nc2ccc3c(c2)OCO3)n1-c1ccc(F)cc1 | -1.53%
NC(=O)CN1C(=O)NC2(CCOc3ccccc32)C1=O (centres undefined) | 1.52%
CC(=O)Nc1ccc(NC(=O)c2cccc(-c3cc4ccccc4oc3=O)c2)cc1 | 12.9%
CCn1cc(C(=O)NCCCOC(C)C)c2cc(OC)c(OC)cc2c1=O | 2.36%
CN(C)c1ccc(P(=O)(COc2ccc([N+](=O)[O-])cc2)c2ccc(N(C)C)cc2)cc1 | 2.27%
O=C(CSc1ccc(-c2cccnc2)nn1)N1CCCCCC1 | 1.55%
O=C(CCCn1cc([N+](=O)[O-])cn1)NCc1ccccc1 | 8.46%
Cc1c(C(=S)NC(=O)C2CC2)c(=O)n(-c2ccccc2)n1C | -1.42%
CCc1ccc2c(CN(CC)Cc3nc4ccccc4c(=O)[nH]3)cc(=O)oc2c1 | 1.52%

SMILES | inhibition
Nc1nc2ccccc2n1CCOc1ccc(F)cc1 | -3.28%
Cc1ccc(Cn2c(N)nc3ccccc32)cc1 | 9.42%
Nc1nc2ccccc2n1CCOc1ccc(Cl)cc1 | 14.7%
CCn1c(N)nc2ccccc21 | 4.17%
Cc1ccc(NS(=O)(=O)c2ccc(C(=O)N3CC(C)CC(C)C3)cc2)cc1 (centres undefined) | -0.14%
Cc1cc(=O)oc2cc(OCc3ccc(S(=O)(=O)N4CCOCC4)cc3)ccc12 | -0.96%
COc1cccc(/C=C2\SC(=S)N(C(C)C(=O)NC3C=CS(=O)(=O)C3)C2=O)c1 (centres undefined) | -39%
CC(C(=O)N(C)C1CCS(=O)(=O)C1)N1C(=O)/C(=C/c2ccc(F)cc2)SC1=S (centres undefined) | -40%
O=C(CN1C(=O)/C(=C/c2cccc(Cl)c2)SC1=S)NC1C=CS(=O)(=O)C1 (centres undefined) | -2.52%
CC(C(=O)NC1C=CS(=O)(=O)C1)N1C(=O)/C(=C\c2ccccc2)SC1=S (centres undefined) | -9.78%
COc1ccc(/C=C2\SC(=S)N(C(C)C(=O)NC3C=CS(=O)(=O)C3)C2=O)cc1 (centres undefined) | 0.74%
CC(C)c1ccc(/C=C2\SC(=O)N(CC(=O)NC3CCS(=O)(=O)C3)C2=O)cc1 (centres undefined) | -0.28%
COc1cc2c(cc1OC)C(C)N(C(=O)c1c(C)noc1C)CC2 (centres undefined) | -18.4%
CC(=O)CCC(=O)OCC(=O)Nc1ccc(SC(F)F)cc1 | -3.54%
O=C1CCC(=O)N1c1ccc(NC2CCN(Cc3ccccc3)CC2)c([N+](=O)[O-])c1 | -3.82%
CC1(C)C2CC[C@]3(C)C(CC=C4[C@@H]5C[C@@](C)(CO)[C@@H](O)C[C@]5(C(=O)O)CC[C@]43C)[C@@]2(C)CC[C@@H]1O (some centres undefined) | -13.5%
CC(C)(C)NCc1cccn1-c1sc2c(c1C#N)CCCC2 | -5.99%
C=CC[n+]1c(/C=C2\C=Cc3cc(C)ccc3N2CC)ccc2ccccc21 | -11.1%
CCN1/C(=C/c2ccc3ccccc3[n+]2CCCS(=O)(=O)[O-])C=Cc2cc(C)ccc21 | 14.2%
CCOC(=O)C(=CNc1ccc(C(O)(C(=O)OCC)C(F)(F)F)cc1C)C(=O)OCC (centres undefined) | -10.1%
CCOC(=O)c1[nH]c2ccc(OC)cc2c1NC(=O)CN1CCSCC1 | 6.71%
Cc1cccc(N2CCN(C(=O)c3csc4ccccc34)CC2C)c1 (centres undefined) | -6.46%
